CYP2C19 inhib: human CYP2C19 inhibition; inhibition, % at 5 µM; hit rate 21% among 96,000; P33261; CYP2C19 Supersomes, luciferin-H EGE luminescence, 30 min;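 active = CYP2C19 inhibition above a set limit at 5 µM in the primary screen, cut at about 50% in these data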
Target sequence (P33261 whole entry, looked up): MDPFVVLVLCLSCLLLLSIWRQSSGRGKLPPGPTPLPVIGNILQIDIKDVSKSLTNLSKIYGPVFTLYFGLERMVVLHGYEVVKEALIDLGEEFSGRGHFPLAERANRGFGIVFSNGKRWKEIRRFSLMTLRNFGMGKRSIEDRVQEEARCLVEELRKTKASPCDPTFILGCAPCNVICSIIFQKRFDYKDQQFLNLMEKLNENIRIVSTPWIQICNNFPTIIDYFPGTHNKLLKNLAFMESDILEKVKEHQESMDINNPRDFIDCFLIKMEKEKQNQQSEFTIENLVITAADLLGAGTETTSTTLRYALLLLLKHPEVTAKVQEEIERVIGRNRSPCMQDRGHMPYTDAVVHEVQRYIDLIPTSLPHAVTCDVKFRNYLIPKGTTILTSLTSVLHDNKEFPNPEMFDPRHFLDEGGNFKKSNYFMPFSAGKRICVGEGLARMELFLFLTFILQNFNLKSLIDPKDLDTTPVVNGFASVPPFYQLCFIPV
CYP2C19 activ: cytochrome P450 2C19 (human) activation; activation factor at 5 µM; 96,000 tested, under 10 active; P33261; AID 1025; recombinant CYP2C19, luciferin-H EGE luminescence; hits give high values; 0 = fully inhibited enzyme, 1 = untreated enzyme;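 active = activation factor of at least 2 at 5 µM in the primary screen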
PLAP act: activates human placental alkaline phosphatase. hit rate 1.2% among 96,000. AID 696. purified PLAP enzyme, luminescent substrate read-out; hits give high values. activation fold at 20 µM; in the data active = activation fold above about 2
CYP2C9 act: CYP2C9 (human) activation; P11712; recombinant CYP2C9, luciferin-H conversion, luminescence; hits give high values; factor 1 = untreated enzyme, 0 = blocked; activation factor at 5 µM; hit rate 1.4% among 96,000; AID 1024;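 active = activation factor of 2 or more for CYP2C9 at a 5 µM dose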
CYP2C9 inhib: inhibitors of human CYP2C9 | P11712 | CYP2C9 Supersomes, luciferin-H conversion, luminescence | inhibition, % at 5 µM | hit rate 20% among 96,000 | AID 777;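 active = blocking of liver enzyme CYP2C9 beyond about 50% at 5 µM, limit read from the data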
Hits are given with their value; i = inactive. In the library only some 31% were active in any assay of this set; here they are far more common.

SMILES | CYP2C19 inhib | CYP2C19 activ | PLAP act | CYP2C9 act | CYP2C9 inhib
O=C1CCCC2=C1C(c1ccco1)Nc1ccc3ccccc3c12 (stereo not given) | i | i | i | i | i
Clc1ccc(-c2nnc(-c3ccccc3Cl)o2)cc1 | i | i | i | i | i
CCOc1ccc(C(=O)NC(=S)N(Cc2ccccc2)Cc2ccccc2)cc1 | i | i | i | i | 53
COc1cccc(-c2nc(CS(=O)CC(=O)NCc3ccccc3)c(C)o2)c1 (stereo not given) | 54.4 | i | i | i | 57.8
c1c2c(cc3sc(N4CCOCC4)nc13)OCCO2 | 87.3 | i | i | i | i
O=C(C1CCCN1S(=O)(=O)c1ccc(Cl)c(Cl)c1)N1CCOCC1 (stereo not given) | i | i | i | i | i
CC1(c2ccccc2)NC(=O)N(CCOc2ccccc2)C1=O (stereo not given) | 65 | i | i | i | i
O=C(NCc1ccco1)NCC(F)(F)F | i | i | i | i | i
C/C(=N\NS(C)(=O)=O)c1ccccc1 | i | i | i | i | i
Fc1ccccc1NC(=S)N/N=C/c1ccccc1Br | i | i | i | i | i
Cc1ccc(CCNC(=O)CS(=O)Cc2nc(-c3cccc(C)c3)oc2C)cc1 (stereo not given) | 64 | i | i | i | 70
CC(C)Sc1nc2sc(-c3ccccc3)cc2c(=O)n1N | i | i | i | i | i
COc1ccc(NC(=O)C(=O)NCCN2CCN(C(=O)C(c3ccccc3)c3ccccc3)CC2)cc1 | i | i | i | i | i
COCCN(C(=O)CNC(=O)c1cccs1)C(C(=O)NC1CCCC1)c1cccs1 (stereo not given) | 56 | i | i | i | i
CCC(=O)Nc1ccc(/C(C)=N\NS(=O)(=O)c2ccc(C)cc2)cc1 | i | i | i | i | 61
Cc1cc(OCCCn2ccnc2)cc(C)c1Cl | 100 | i | i | i | 97
COc1ccccc1N1CCN(c2nc3c(C)cccn3c(=O)c2C=O)CC1 | 68.9 | i | i | i | i
CN(C)C=Nc1ncc2c3ccccc3n(CCN(C)C)c2c1C#N | i | i | i | i | 57.8
CCC(c1nnnn1CCc1ccccc1)N1CCN(c2ccc(OC)cc2)CC1 (stereo not given) | i | i | i | i | i
c1ccc(CN2CCC(Nc3nc(-c4ccccc4)nc4ccccc34)CC2)cc1 | 60.6 | i | i | i | 86.2
CCN1c2ccccc2NC2C1C(C(C)=O)C(=O)N2c1ccc(Cl)cc1 (stereo not given) | 92 | i | i | i | 79
CN(CCCNC(=O)c1cccn2c(=O)c3ccccc3nc12)Cc1ccccc1 | i | i | i | i | i
O=C(COC(=O)c1cc(=O)[nH]c2ccccc12)NC(=O)NC1CCCCC1 | i | i | i | i | 52.6
COc1ccc(S(=O)(=O)n2ccnc2)c2cccnc12 | 56 | i | i | i | 53
O=C(NCCc1csc(-c2ccc(C(F)(F)F)cc2)n1)c1cccs1 | i | i | i | i | 75
SMILES | CYP2C19 inhib | CYP2C19 activ | PLAP act | CYP2C9 act | CYP2C9 inhib
CCn1c(CSc2nc3ccccc3s2)nnc1SCC(=O)c1ccc(O)c(O)c1 | i | i | i | i | i
CC(C)CC(NC(=O)c1ccco1)C(=O)Nc1ccc2c(c1)OCCO2 (stereo not given) | i | i | i | i | i
O=C(O)C1CSC(CCc2ccccc2)N1 (stereo not given) | i | i | i | i | i
O=C(COc1ccccc1)Nc1nnc(-c2ccc(Cl)s2)o1 | i | i | i | i | i
COc1cccc(C2CC(c3ccccc3C)n3nc(N)nc3N2)c1 (stereo not given) | i | i | i | i | i
O=C1CCCC2=C1C(c1ccccc1)C1=C(CCCC1=O)O2 | i | i | i | i | i
O=C(N/N=C/c1ccccn1)c1ccc(Br)o1 | i | i | 2.4 | i | i
CC(=O)/C(=C/Nc1ccc(Oc2ccccc2)cc1)c1ccccc1 | 67.9 | i | i | i | 89.2
COC(=O)c1ccccc1NC(=S)NC(=O)c1ccccc1C | 51.2 | i | i | i | i
C=CCN1C(=O)C2C(C(=O)NCc3ccccc3)C3(C)C=CC2(O3)C1C(=O)NC(C)(C)C (stereo not given) | i | i | i | i | i
CN=C1SC(CC(=O)Nc2cccc(C(F)(F)F)c2)C(=O)N1C (stereo not given) | i | i | i | 3.9 | i
Cn1nc(-c2ccc(Cl)cc2)c2cc(C(=O)NCCCN3CCOCC3)sc21 | i | i | i | i | 57.7
COCc1cc(=O)n2[nH]c(C(F)(F)F)nc2n1 | i | i | i | i | i
COc1ccc(S(=O)(=O)N2CCN(S(=O)(=O)c3ccc(C(F)(F)F)cc3)CC2)cc1C | i | i | i | i | i
O=C(c1noc2c1CCc1ccccc1-2)N1CCOCC1 | i | i | i | 3.2 | i
CCOC(=O)CCP(=O)(O)C(O)c1ccccc1 (stereo not given) | i | i | i | i | i

Screens (PubChem)
